Assay results as given in the supplement of paper PMC10849652.
The full data set covers some 7,900 targets. This sample favours those with a hit. About 0.6% of all pairs of compound and target were hits.

Legend:
Assay in all cases: log2 fold change, soluble protein after heating vs DMSO (PISA); higher = thermal stabilisation; K562 cells, 10 uM, 30 min; active = over 0.2 and 3.5 SD of the protein, either way, in both replicates (recomputed)
[1] = compound: COC1=CC=C(C=C1)CN2C=CC3=C2C=C(C=C3)C(=O)NO
Method in brief: (§1)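 K562 cells at 2×10^6 cells/mL were given 10 μM compound for 30 min. Aliquots then went through 3 min of heating across 48°C-58°C, were pooled, and were extracted in PBS with 0.5% NP-40 at 4°C, and the supernatant after 21,000xg for 90 min was quantified by TMTpro 16plex LC-MS/MS with channel sums equalised. Thermal stability relative to control samples, from duplicates, is given as log2 fold change.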

filanesib = compound: CON(C)C(=O)N1N=C(c2cc(F)ccc2F)S[C@@]1(CCCN)c1ccccc1 [filanesib]
Method in brief: as §1

zotarolimus = compound: CO[C@H]1C[C@@H]2CC[C@@H](C)[C@@](O)(O2)C(=O)C(=O)N2CCCC[C@H]2C(=O)O[C@H]([C@H](C)C[C@@H]2CC[C@H](n3cnnn3)[C@H](OC)C2)CC(=O)[C@H](C)/C=C(\C)[C@@H](O)[C@@H](OC)C(=O)[C@H](C)C[C@H](C)/C=C/C=C/C=C/1C [zotarolimus]
Method in brief: as §1

idasanutlin = compound: COc1cc(C(=O)O)ccc1NC(=O)[C@@H]1N[C@@H](CC(C)(C)C)[C@](C#N)(c2ccc(Cl)cc2F)[C@H]1c1cccc(Cl)c1F [idasanutlin]
Method in brief: as §1

alisertib = compound: COc1cc(Nc2ncc3c(n2)-c2ccc(Cl)cc2C(c2c(F)cccc2OC)=NC3)ccc1C(=O)O [alisertib]
Method in brief: as §1

[2] = compound: COc1cc2nc(-c3cc(F)ccc3O)nc(N[C@@H]3CNC[C@H]3C(C)(C)O)c2cc1OC
Method in brief: as §1

gefitinib = compound: COc1cc2ncnc(Nc3ccc(F)c(Cl)c3)c2cc1OCCCN1CCOCC1 [gefitinib]
Method in brief: as §1

[3] = compound: COc1cccc2cc(-c3nc([C@H]4CC[C@H](C(=O)O)CC4)n4ncnc(N)c34)[nH]c12
Method in brief: as §1

lapatinib = compound: CS(=O)(=O)CCNCc1ccc(-c2ccc3ncnc(Nc4ccc(OCc5cccc(F)c5)c(Cl)c4)c3c2)o1 [lapatinib]
Method in brief: as §1

pictilisib = compound: CS(=O)(=O)N1CCN(Cc2cc3nc(-c4cccc5[nH]ncc45)nc(N4CCOCC4)c3s2)CC1 [pictilisib]
Method in brief: as §1

[4] = compound: CS(=O)(=O)c1ccc(-c2cnc(N)c(C(=O)Nc3ccccc3)n2)cc1
Method in brief: as §1

crizotinib = compound: C[C@@H](Oc1cc(-c2cnn(C3CCNCC3)c2)cnc1N)c1c(Cl)ccc(F)c1Cl [crizotinib]
Method in brief: as §1

[5] = compound: C[C@@H]1COCCN1C2=NC(=NC(=C2)C3(CC3)S(=O)(=O)C)C4=C5C=CNC5=CC=C4
Method in brief: as §1

[6] = compound: C[C@H](C1=CC=C(C=C1)C(=O)NC2=C3C=CNC3=NC=C2)N
Method in brief: as §1

duvelisib = compound: C[C@H](Nc1ncnc2nc[nH]c12)c1cc2cccc(Cl)c2c(=O)n1-c1ccccc1 [duvelisib]
Method in brief: as §1

gandotinib = compound: Cc1cc(Nc2cc(CN3CCOCC3)c3nc(C)c(Cc4ccc(Cl)cc4F)n3n2)n[nH]1 [gandotinib]
Method in brief: as §1

tozasertib = compound: Cc1cc(Nc2cc(N3CCN(C)CC3)nc(Sc3ccc(NC(=O)C4CC4)cc3)n2)n[nH]1 [tozasertib]
Method in brief: as §1

[7] = compound: Cc1cc(SCc2sc(-c3ccc(C(F)(F)F)cc3)nc2C)ccc1OCC(=O)O
Method in brief: as §1

doramapimod = compound: Cc1ccc(-n2nc(C(C)(C)C)cc2NC(=O)Nc2ccc(OCCN3CCOCC3)c3ccccc23)cc1 [doramapimod]
Method in brief: as §1

ispinesib = compound: Cc1ccc(C(=O)N(CCCN)[C@@H](c2nc3cc(Cl)ccc3c(=O)n2Cc2ccccc2)C(C)C)cc1 [ispinesib]
Method in brief: as §1

Measured: log2 fold change

PSPC1 (UniProt Q8WXF1)
Chain of UniProt Q8WXF1 (Q8WXF1 whole entry, looked up): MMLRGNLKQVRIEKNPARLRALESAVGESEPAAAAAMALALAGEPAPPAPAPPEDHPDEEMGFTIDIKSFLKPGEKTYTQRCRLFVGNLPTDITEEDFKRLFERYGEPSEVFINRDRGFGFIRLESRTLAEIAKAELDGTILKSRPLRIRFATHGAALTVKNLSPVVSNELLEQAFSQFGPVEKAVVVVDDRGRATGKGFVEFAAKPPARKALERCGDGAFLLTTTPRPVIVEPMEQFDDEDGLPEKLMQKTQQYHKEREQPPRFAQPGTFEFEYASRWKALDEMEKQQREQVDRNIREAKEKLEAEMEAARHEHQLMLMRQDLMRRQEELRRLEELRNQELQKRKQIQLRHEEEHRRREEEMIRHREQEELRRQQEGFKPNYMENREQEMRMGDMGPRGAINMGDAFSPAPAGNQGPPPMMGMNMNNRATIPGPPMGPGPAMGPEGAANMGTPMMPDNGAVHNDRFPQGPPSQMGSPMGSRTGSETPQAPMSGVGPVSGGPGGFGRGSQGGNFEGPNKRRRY
inactive: [1] 0.008 | filanesib 0.048 | zotarolimus 0.026 | idasanutlin 0.03 | alisertib -0.084 | [2] -0.146 | gefitinib 0.061 | [3] -0.042 | lapatinib 0.152 | pictilisib -0.081 | [4] -0.068 | crizotinib 0.076 | [5] -0.044 | [6] 0.088 | duvelisib -0.03 | gandotinib -0.09 | tozasertib 0.01 | [7] 0.04 | doramapimod -0.028 | ispinesib -0.217

PRKD3 (UniProt O94806)
inactive: [1] -0.062 | filanesib -0.002 | zotarolimus 0.084 | idasanutlin 0.171 | alisertib -0.039 | [3] 0.149 | pictilisib 0.255 | [4] -0.132 | crizotinib -0.292 | [6] -0.189 | duvelisib 0.033 | gandotinib 0.092 | [7] 0.039 | doramapimod -0.088 | ispinesib -0.237

PPP2R5C isoform 5 (UniProt Q13362)
Chain of UniProt Q13362 (Q13362 whole entry, looked up): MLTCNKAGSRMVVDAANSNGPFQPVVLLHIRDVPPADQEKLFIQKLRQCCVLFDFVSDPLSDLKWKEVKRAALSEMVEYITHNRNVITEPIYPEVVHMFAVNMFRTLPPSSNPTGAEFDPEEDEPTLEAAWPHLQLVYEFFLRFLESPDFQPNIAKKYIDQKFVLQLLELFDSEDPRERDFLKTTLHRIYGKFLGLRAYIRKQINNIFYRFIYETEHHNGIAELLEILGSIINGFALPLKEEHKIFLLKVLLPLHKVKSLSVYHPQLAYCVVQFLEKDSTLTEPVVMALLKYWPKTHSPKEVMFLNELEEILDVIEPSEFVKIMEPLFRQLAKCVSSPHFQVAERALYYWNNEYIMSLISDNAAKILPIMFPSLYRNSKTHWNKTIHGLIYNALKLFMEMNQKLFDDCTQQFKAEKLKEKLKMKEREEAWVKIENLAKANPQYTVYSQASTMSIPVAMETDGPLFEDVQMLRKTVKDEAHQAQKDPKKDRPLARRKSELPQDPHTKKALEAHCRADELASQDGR
inactive: [1] 0.022 | filanesib -0.126 | zotarolimus 0.031 | idasanutlin -0.137 | alisertib -0.11 | [2] 0.082 | gefitinib -0.018 | [3] -0.012 | lapatinib 0 | pictilisib 0.111 | [4] -0.054 | crizotinib -0.071 | [5] 0.023 | [6] -0.05 | duvelisib 0.009 | gandotinib -0.024 | tozasertib -0.019 | [7] 0.069 | doramapimod -0.043 | ispinesib 0.007

PIK3CD (UniProt O00329)
Chain of UniProt O00329 (O00329 whole entry, looked up): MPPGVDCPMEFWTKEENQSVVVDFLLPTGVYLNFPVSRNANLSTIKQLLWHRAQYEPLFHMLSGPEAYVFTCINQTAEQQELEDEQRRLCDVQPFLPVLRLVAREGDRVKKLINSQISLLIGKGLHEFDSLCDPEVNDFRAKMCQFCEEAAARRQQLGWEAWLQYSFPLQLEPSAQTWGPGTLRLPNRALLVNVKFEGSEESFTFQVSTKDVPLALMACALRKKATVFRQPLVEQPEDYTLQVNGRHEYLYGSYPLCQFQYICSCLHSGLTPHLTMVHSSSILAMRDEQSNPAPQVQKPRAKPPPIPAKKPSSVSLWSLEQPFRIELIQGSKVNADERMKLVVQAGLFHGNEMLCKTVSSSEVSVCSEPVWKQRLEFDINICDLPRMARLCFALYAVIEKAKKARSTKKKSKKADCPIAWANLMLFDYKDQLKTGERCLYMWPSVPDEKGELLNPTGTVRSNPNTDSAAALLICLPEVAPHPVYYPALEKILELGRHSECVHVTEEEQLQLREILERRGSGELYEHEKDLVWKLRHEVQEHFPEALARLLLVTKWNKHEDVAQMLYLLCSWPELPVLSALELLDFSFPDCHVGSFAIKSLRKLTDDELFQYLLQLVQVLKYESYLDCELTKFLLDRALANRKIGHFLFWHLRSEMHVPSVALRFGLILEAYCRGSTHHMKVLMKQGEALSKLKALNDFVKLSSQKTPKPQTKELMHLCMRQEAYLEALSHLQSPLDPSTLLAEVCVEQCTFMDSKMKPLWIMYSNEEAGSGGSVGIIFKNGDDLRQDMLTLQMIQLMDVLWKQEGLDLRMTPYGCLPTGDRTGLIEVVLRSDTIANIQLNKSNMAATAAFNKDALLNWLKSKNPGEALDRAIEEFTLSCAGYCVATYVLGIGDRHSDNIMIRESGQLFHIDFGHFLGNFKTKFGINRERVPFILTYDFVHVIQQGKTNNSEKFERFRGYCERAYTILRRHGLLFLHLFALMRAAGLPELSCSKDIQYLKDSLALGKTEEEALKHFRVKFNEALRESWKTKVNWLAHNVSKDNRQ
inactive: [1] -0.016 | filanesib 0.029 | zotarolimus -0.098 | idasanutlin 0.105 | [2] 0.02 | lapatinib -0.018 | [4] -0.019 | crizotinib 0.009 | [5] 0.034 | [6] 0.14 | duvelisib 0.233 | tozasertib 0.049 | [7] -0.11 | doramapimod 0.042 | ispinesib -0.029

PNPLA8 (UniProt Q9NP80)
Chain of UniProt Q9NP80 (Q9NP80 whole entry, looked up): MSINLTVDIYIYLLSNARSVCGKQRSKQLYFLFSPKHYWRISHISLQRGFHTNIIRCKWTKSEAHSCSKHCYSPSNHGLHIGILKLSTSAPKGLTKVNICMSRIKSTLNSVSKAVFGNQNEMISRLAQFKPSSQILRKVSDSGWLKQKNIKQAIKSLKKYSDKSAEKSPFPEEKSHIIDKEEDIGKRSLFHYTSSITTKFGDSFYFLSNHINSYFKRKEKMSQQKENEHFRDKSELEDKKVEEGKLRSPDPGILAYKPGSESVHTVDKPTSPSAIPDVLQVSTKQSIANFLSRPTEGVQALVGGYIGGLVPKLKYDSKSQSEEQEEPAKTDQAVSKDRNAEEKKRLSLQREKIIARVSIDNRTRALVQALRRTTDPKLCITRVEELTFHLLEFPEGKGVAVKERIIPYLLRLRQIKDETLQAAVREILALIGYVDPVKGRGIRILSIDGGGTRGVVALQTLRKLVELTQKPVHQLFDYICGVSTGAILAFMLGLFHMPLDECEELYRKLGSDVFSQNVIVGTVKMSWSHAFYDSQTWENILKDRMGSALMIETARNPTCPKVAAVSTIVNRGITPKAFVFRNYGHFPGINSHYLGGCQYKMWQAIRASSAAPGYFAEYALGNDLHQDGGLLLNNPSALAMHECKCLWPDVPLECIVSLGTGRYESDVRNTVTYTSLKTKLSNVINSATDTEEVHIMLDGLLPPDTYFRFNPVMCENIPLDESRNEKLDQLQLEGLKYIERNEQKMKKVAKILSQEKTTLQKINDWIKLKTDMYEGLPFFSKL
inactive: [1] -0.061 | filanesib 0.006 | zotarolimus -0.077 | idasanutlin -0.072 | alisertib -0.053 | [2] -0.125 | gefitinib 0.032 | [3] 0.047 | lapatinib -0.022 | pictilisib 0.118 | [4] -0.009 | crizotinib -0.12 | [5] 0.002 | [6] -0.034 | duvelisib -0.003 | gandotinib 0.031 | tozasertib -0.011 | [7] -0.002 | doramapimod 0.023 | ispinesib -0.051

PDIK1L (UniProt Q8N165)
Chain of UniProt Q8N165 (Q8N165 whole entry, looked up): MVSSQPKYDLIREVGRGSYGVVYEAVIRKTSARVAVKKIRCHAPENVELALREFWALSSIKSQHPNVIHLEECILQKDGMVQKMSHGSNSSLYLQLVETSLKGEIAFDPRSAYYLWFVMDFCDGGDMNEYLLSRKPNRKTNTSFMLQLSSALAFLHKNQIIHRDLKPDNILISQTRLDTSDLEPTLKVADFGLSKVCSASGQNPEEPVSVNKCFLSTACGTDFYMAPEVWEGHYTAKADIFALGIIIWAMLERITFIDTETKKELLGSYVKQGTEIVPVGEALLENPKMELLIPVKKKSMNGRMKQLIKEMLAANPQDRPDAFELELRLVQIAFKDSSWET
inactive: [1] -0.014 | filanesib 0.112 | zotarolimus -0.059 | idasanutlin 0.001 | alisertib 0.099 | [2] -0.127 | gefitinib 0.012 | [3] 0.092 | lapatinib 0.086 | [4] 0.009 | crizotinib -0.082 | [5] -0.003 | [6] 0.029 | duvelisib 0.086 | tozasertib -0.094 | [7] 0.017 | doramapimod 0.085 | ispinesib 0.039

PRMT7 (UniProt Q9NVM4)
Chain of UniProt Q9NVM4 (Q9NVM4 whole entry, looked up): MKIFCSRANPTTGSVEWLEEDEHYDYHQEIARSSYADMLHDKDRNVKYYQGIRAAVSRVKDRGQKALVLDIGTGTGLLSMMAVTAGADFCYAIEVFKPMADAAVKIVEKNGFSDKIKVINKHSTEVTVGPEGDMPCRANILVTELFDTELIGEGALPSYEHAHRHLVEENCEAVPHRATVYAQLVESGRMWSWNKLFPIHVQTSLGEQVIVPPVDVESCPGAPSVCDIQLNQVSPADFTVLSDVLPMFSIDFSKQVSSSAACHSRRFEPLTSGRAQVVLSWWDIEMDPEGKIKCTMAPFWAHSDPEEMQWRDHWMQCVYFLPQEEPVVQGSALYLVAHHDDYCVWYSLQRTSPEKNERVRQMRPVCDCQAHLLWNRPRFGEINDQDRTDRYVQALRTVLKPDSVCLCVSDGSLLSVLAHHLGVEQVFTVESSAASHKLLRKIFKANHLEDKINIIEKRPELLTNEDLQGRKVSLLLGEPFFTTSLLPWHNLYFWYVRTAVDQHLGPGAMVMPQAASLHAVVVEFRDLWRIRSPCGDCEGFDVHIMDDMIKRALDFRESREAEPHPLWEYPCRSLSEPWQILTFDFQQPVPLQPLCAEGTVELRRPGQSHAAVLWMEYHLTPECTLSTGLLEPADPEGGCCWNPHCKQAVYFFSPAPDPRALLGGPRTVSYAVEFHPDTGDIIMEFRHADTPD
inactive: [1] -0.174 | filanesib -0.072 | zotarolimus -0.008 | idasanutlin -0.004 | alisertib -0.073 | [2] -0.037 | gefitinib 0.05 | [3] -0.018 | lapatinib 0.026 | pictilisib -0.009 | [4] 0.063 | crizotinib -0.142 | [5] 0.075 | [6] 0.083 | duvelisib 0.037 | gandotinib 0.067 | tozasertib 0.01 | [7] 0.12 | doramapimod 0.038 | ispinesib 0.065

PRPF31 (UniProt Q8WWY3)
Chain of UniProt Q8WWY3 (Q8WWY3 whole entry, looked up): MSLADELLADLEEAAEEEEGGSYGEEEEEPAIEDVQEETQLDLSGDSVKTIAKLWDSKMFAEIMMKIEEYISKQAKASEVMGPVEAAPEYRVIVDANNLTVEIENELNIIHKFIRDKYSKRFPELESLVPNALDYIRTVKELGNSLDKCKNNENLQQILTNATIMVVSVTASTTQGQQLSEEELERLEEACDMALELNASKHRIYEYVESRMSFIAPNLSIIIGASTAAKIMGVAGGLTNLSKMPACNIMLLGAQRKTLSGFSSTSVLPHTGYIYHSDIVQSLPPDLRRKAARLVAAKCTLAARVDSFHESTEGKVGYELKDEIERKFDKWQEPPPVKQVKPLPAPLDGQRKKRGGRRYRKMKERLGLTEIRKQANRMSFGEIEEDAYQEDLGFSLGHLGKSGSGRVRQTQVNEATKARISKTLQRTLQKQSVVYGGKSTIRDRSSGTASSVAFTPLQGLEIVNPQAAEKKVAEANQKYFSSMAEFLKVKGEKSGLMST
inactive: [1] 0.07 | filanesib 0.006 | zotarolimus -0.028 | idasanutlin -0.053 | alisertib 0.081 | [2] -0.393 | gefitinib 0.003 | [3] 0.024 | lapatinib 0.061 | pictilisib 0.139 | [4] 0.041 | crizotinib 0.013 | [5] 0.181 | [6] 0.137 | duvelisib 0.133 | gandotinib -0.044 | tozasertib 0.08 | [7] 0.159 | doramapimod 0.069 | ispinesib -0.029

PKN1 isoform 2 (UniProt Q16512)
inactive: [1] 0.001 | filanesib 0.019 | zotarolimus 0.046 | idasanutlin -0.05 | alisertib -0.021 | [2] -0.217 | gefitinib 0.001 | [3] -0.044 | lapatinib -0.009 | pictilisib -0.007 | [4] 0.03 | crizotinib -0.233 | [5] -0.015 | [6] -0.12 | duvelisib 0.001 | gandotinib -0.165 | tozasertib -0.052 | [7] 0.075 | doramapimod 0.022 | ispinesib -0.065

POLR2C (UniProt P19387)
inactive: [1] -0.04 | filanesib 0.034 | zotarolimus -0.012 | idasanutlin -0.074 | alisertib 0.013 | [2] -0.022 | gefitinib -0.045 | [3] 0.086 | lapatinib 0.099 | [4] 0.019 | crizotinib 0.127 | [5] -0.062 | [6] 0.163 | duvelisib 0.032 | tozasertib 0.017 | [7] 0.113 | doramapimod 0.012 | ispinesib 0.034

PCID2 (UniProt Q5JVF3)
inactive: [1] -0.136 | filanesib -0.025 | zotarolimus -0.07 | alisertib 0.087 | [2] 0.009 | gefitinib 0.039 | [3] -0.023 | lapatinib 0.175 | pictilisib 0.013 | [4] 0.157 | crizotinib -0.171 | [5] -0.138 | [6] 0.246 | duvelisib -0.02 | gandotinib -0.149 | tozasertib -0.028 | [7] 0.058 | doramapimod -0.005 | ispinesib -0.096

POGZ (UniProt Q7Z3K3)
inactive: [1] -0.066 | filanesib -0.021 | zotarolimus 0.008 | idasanutlin 0.01 | [2] 0.095 | lapatinib -0.086 | pictilisib 0.082 | [4] 0.044 | crizotinib -0.019 | [5] 0.242 | [6] 0.01 | duvelisib -0.115 | gandotinib 0.143 | tozasertib 0.153 | [7] 0.142 | doramapimod 0.053 | ispinesib -0.221

PDSS2 (UniProt Q86YH6)
Chain of UniProt Q86YH6 (Q86YH6 whole entry, looked up): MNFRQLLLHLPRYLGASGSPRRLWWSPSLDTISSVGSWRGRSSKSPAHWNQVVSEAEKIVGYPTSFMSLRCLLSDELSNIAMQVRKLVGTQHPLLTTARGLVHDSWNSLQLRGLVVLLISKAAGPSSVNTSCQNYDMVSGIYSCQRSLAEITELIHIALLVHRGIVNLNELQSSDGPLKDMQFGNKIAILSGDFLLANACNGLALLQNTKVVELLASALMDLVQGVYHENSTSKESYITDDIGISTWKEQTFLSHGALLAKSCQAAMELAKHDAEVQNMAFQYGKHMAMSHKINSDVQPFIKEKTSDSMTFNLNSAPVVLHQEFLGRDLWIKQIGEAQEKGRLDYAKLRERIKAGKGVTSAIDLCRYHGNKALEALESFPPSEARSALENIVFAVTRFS
inactive: [1] 0.23 | filanesib 0.025 | zotarolimus 0.184 | idasanutlin 0.157 | [2] -0.286 | gefitinib 0.15 | lapatinib 0.162 | pictilisib -0.038 | [4] -0.034 | crizotinib 0.078 | [5] 0.075 | [6] -0.058 | duvelisib -0.083 | gandotinib 0.098 | tozasertib -0.118 | [7] 0.149 | doramapimod 0.049 | ispinesib -0.031

PUF60 (UniProt Q9UHX1)
inactive: [1] 0.007 | filanesib 0.087 | zotarolimus 0.026 | idasanutlin 0.022 | alisertib -0.05 | [2] -0.028 | gefitinib 0.014 | [3] 0.008 | lapatinib 0.063 | pictilisib 0 | [4] -0.012 | crizotinib 0.031 | [5] 0.025 | [6] -0.199 | duvelisib 0.01 | gandotinib -0.09 | tozasertib 0.081 | [7] 0.056 | doramapimod -0.041 | ispinesib 0.039

PTK2B (UniProt Q14289)
inactive: [1] 0.083 | filanesib -0.077 | zotarolimus 0.019 | idasanutlin 0.026 | alisertib 0.064 | [2] 0.345 | gefitinib -0.011 | [3] -0.057 | lapatinib -0.022 | pictilisib 0.117 | [4] -0.029 | [5] -0.03 | [6] 0.234 | duvelisib 0.182 | gandotinib -0.03 | tozasertib -0.067 | [7] 0.016 | ispinesib -0.233

PNPLA4 (UniProt P41247)
inactive: [1] 0.041 | filanesib -0.184 | zotarolimus -0.142 | idasanutlin 0.003 | alisertib 0.026 | [2] -0.133 | gefitinib 0.015 | [3] 0.113 | lapatinib -0.049 | [4] 0.319 | [6] 0.559 | duvelisib -0.095 | tozasertib -0.005 | [7] 0.117 | ispinesib -0.093
active: crizotinib -0.651 | doramapimod 0.895
